This passage reports growth results from PubChem BioAssay (NCI).

This is part of a sample that, as a whole, favours compounds with a hit. Of some 83,000 tested, about 20% had one in any assay.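 Method: cells in 96-well plates; compound added at one concentration; 48 h incubation; percent growth measured; values under 10 scored active.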 A number with no mark means an inactive call. Activity calls are given as the source filed them.

Some test systems named below: HCT-15 colon; HT29 colon; SNB-75 CNS; SNB-19 CNS; U251 CNS; PC-3 prostate; SK-MEL-5 melanoma; UACC-62 melanoma; LOX IMVI melanoma; SK-MEL-28 melanoma; SK-MEL-2 melanoma; EKVX NSCLC; SN12C renal; UO-31 renal; ACHN renal; CAKI-1 renal; MOLT-4 leukemia; TK-10 renal; A498 renal; CCRF-CEM leukemia.
Common to all, as to experiment: NCI-60 one-dose screen, 48 h (100 = growth as untreated, 0 = no growth, -100 = all killed)
Details in all cases: 10 µM unless noted

As for `Cl.Fc1c[c-]c(-c2ccccn2)c(F)c1.[Pt].c1ccc([PH+](C[PH+](c2ccccc2)c2ccccc2)c2ccccc2)cc1`, the growth with HCT-15 colon is -80.1% (active); with HT29 colon, -64.7% (active); in the assay with SNB-75 CNS it was -95.5% (active); in the assay on SNB-19 CNS, -88.9% (active); with U251 CNS, -77.1% (active); in the assay with PC-3 prostate it was -57.7% (active). Besides, the growth is -98.2% (active) with SK-MEL-5 melanoma; -82.3% (active) in the assay on UACC-62 melanoma; -88.9% (active) in the assay with LOX IMVI melanoma; -92.5% (active) in the assay on SK-MEL-28 melanoma; -74.6% (active) in the assay with SK-MEL-2 melanoma; -84.4% (active) in the assay on EKVX NSCLC. Besides, the growth is -70.3% (active) in the assay with SN12C renal; -93.2% (active) with UO-31 renal; -97.8% (active) in the assay with ACHN renal; -91% (active) with CAKI-1 renal; -38.9% (active) in the assay with MOLT-4 leukemia.

As to `CCCNCC(=O)Nc1ccc(C(=O)OC(C)(C)CC)cc1`, the growth in the assay with HCT-15 colon was 106%; in the assay on HT29 colon, 79.4%; in the assay on SNB-75 CNS, 104%; with SNB-19 CNS it was 99.7%; with U251 CNS, 100%; with PC-3 prostate, 75.8%. Moreover, the growth is 98.2% with SK-MEL-5 melanoma; 96.3% in the assay on UACC-62 melanoma; 100% in the assay on LOX IMVI melanoma; 112% with SK-MEL-28 melanoma; 95.6% in the assay with SK-MEL-2 melanoma; 98.1% in the assay on EKVX NSCLC. Moreover, the growth with SN12C renal is 105%; with UO-31 renal, 86.3%; in the assay on TK-10 renal, 93%; with A498 renal, 108%; with CCRF-CEM leukemia, 104%; in the assay with MOLT-4 leukemia, 89.7%.

With `CC(c1ccc(-n2cccn2)cc1)c1cnc(N2CCc3ccc(C(N)=O)cc3C2)s1` (centres undefined), the growth in the assay on HCT-15 colon is 69.3%; in the assay with HT29 colon it was 81.3%; in the assay with SNB-75 CNS, 76.1%; in the assay with SNB-19 CNS, 85.4%; in the assay on U251 CNS it was 78.3%; in the assay with PC-3 prostate, 59.1%. The growth was 18.8% in the assay on SK-MEL-5 melanoma; 57.3% with UACC-62 melanoma; 66.4% with LOX IMVI melanoma; 81.8% with SK-MEL-28 melanoma; 51.7% in the assay on SK-MEL-2 melanoma; 54.3% with EKVX NSCLC. Besides, the growth in the assay on SN12C renal is 86.9%; with UO-31 renal, 51.8%; in the assay on TK-10 renal, 68.6%; with A498 renal it was 81%; with CCRF-CEM leukemia, 33.4%; in the assay on MOLT-4 leukemia, 8.64% (active).

Turning to `CCN(CC)CCCC(C)NCc1ccccc1` (centres undefined), the growth in the assay on HCT-15 colon is 101%; with HT29 colon, 83.4%; in the assay with SNB-75 CNS, 99.8%; in the assay with SNB-19 CNS, 101%; in the assay with U251 CNS it was 99.2%; in the assay with PC-3 prostate it was 91.2%. In addition, the growth was 108% with SK-MEL-5 melanoma; 97.5% with UACC-62 melanoma; 100% in the assay with LOX IMVI melanoma; 102% in the assay on SK-MEL-28 melanoma; 80.9% in the assay on SK-MEL-2 melanoma; 102% with EKVX NSCLC. The growth was 102% in the assay with SN12C renal; 83.5% with UO-31 renal; 83.6% with TK-10 renal; 105% in the assay with A498 renal; 120% with CCRF-CEM leukemia; 110% in the assay on MOLT-4 leukemia.

For the compound `N#Cc1c(NC(=O)c2cccc(C(F)(F)F)c2)sc2c1CCC(=O)C2`, the growth is -39.4% (active) in the assay on HCT-15 colon; 2.24% (active) in the assay with HT29 colon; -50.5% (active) with SNB-75 CNS; 12.3% in the assay with SNB-19 CNS; 0.284% (active) with U251 CNS; -42% (active) with PC-3 prostate. Also, the growth with SK-MEL-5 melanoma was -95.6% (active); with UACC-62 melanoma, -51.1% (active); in the assay with LOX IMVI melanoma, -12.7% (active); in the assay on SK-MEL-28 melanoma, -42.5% (active); in the assay with SK-MEL-2 melanoma it was -0.134% (active); in the assay on EKVX NSCLC it was 14.7%. Also, the growth is 4.55% (active) in the assay with SN12C renal; -100% (active) in the assay on UO-31 renal; -93.8% (active) in the assay on ACHN renal; -85.3% (active) with CAKI-1 renal; 94.6% in the assay with A498 renal; 6.89% (active) with CCRF-CEM leukemia. In addition, in the assay with MOLT-4 leukemia, the growth is 3.86% (active).

For the compound `CCOC(=O)c1ccc(NC(=O)CCCN(CC)CC)cc1`, the growth in the assay with HCT-15 colon is 105%; in the assay on HT29 colon it was 88.6%; with SNB-75 CNS, 106%; in the assay with SNB-19 CNS, 111%; in the assay on U251 CNS, 98.2%; in the assay on PC-3 prostate, 78.3%. The growth with SK-MEL-5 melanoma is 110%; in the assay with UACC-62 melanoma it was 104%; with LOX IMVI melanoma, 97.7%; in the assay on SK-MEL-28 melanoma it was 109%; in the assay on SK-MEL-2 melanoma it was 73%; in the assay with EKVX NSCLC, 105%. Moreover, the growth with SN12C renal is 106%; in the assay with UO-31 renal it was 88.7%; with TK-10 renal, 88.2%; in the assay on A498 renal, 118%; with CCRF-CEM leukemia, 106%; in the assay with MOLT-4 leukemia it was 95.7%.

As to `CN1C[C@@H](c2ccc(Cl)cc2)[C@]2(NC(=S)N(c3ccccc3)C2=O)[C@@]12C(=O)NC1C=CC(Br)=C[C@H]12` (some centres undefined), the growth was 73.5% with HCT-15 colon; 61.5% with HT29 colon; 69.6% in the assay with SNB-75 CNS; 86.2% in the assay with SNB-19 CNS; 72.5% in the assay with U251 CNS; 28.1% in the assay with PC-3 prostate. Further, the growth with SK-MEL-5 melanoma is 64%; with UACC-62 melanoma, 74.3%; with LOX IMVI melanoma it was 75.5%; with SK-MEL-28 melanoma, 95.4%; with SK-MEL-2 melanoma, 61.2%; in the assay with EKVX NSCLC, 71.1%. Moreover, the growth was 46.1% in the assay on SN12C renal; 40.4% in the assay on UO-31 renal; 87.2% in the assay on TK-10 renal; 80.2% with A498 renal; 30.5% in the assay with CCRF-CEM leukemia; 21.4% in the assay on MOLT-4 leukemia.

Consider `CC(=O)c1sc(-c2ccccc2)cc1N`, for which the growth in the assay on HCT-15 colon is 95.2%; with HT29 colon it was 88.7%; in the assay on SNB-75 CNS, 99.5%; in the assay with SNB-19 CNS, 94.5%; in the assay with U251 CNS, 82.7%; with PC-3 prostate it was 90.8%. The growth with SK-MEL-5 melanoma was 95.7%; with UACC-62 melanoma, 91%; in the assay with LOX IMVI melanoma, 104%; in the assay on SK-MEL-28 melanoma, 108%; in the assay on SK-MEL-2 melanoma, 109%; in the assay on EKVX NSCLC, 44.4%. Besides, the growth in the assay with SN12C renal was 96.1%; in the assay on UO-31 renal it was 88.6%; in the assay on ACHN renal it was 104%; with CAKI-1 renal, 92.9%; with A498 renal, 84.4%; in the assay with MOLT-4 leukemia, 91.7%.
